# From PubChem BioAssay (NCATS)
# Calls of active or inactive are those of the source. Calls come from the whole dose curve; as a rule, active = well fitted activation curve with a large enough effect; inconclusive = small, poorly fitted or top-dose-only effect, or effect the other way; inactive = flat fitted curve, though single readings scatter.
# Experiment: Cellular Toxicity (caspase-3) Renal Proximal Tubule (AID 667);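 note: cells exposed to compound for 16 hours at 37 °C before detection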
# Details: renal proximal tubule cells, primary cells freshly taken from rat, solvent-only wells 0%, staurosporine 100%; series mostly up to 91.7 µM; caspase-3 activation: at the top concentration
# From the text: NIH Chemical Genomics Center [NCGC]
# NIH Molecular Libraries Screening Centers Network [MLSCN]
# National Institutes of Environmental Health Sciences [NIEHS]
# National Toxicology Program [NTP]
# We have developed a 1536-well cell-based assay for quantitative high throughput screening (qHTS) against a number of cell lines to determine in vitro caspase 3/7 activity of small molecules. This particular assay uses the primary kidney proximal tubule cells freshly isolated from rat.
# NCGC Assay Protocol Summary:
# The Caspase-Glo 3/7 assay (Promega) is a homogeneous method to measure caspase-3 and caspase-7 activities in cultured cells. The quantitation of caspase 3/7 activity is based on the cleavage of a peptide-aminoluciferin substrate. After caspase cleaves the substrate the free aminoluciferin is liberated and serves as the substrate of luciferase, which generates the light. The luminescent signal is proportional to the amount of caspase 3/7 activity present.
# Using the Caspase-Glo 3/7 assay, the amount of caspase 3/7 activity was measured in the rat kidney proximal tubule cells with complete culture medium following compound treatment for 16 hours. The assay was performed in opaque white 1536-well plates. In the screen, staurosporine and doxorubicin were used as positive controls. Library compounds were measured for their ability to cause the activation of caspase 3/7 in the cell line, as reflected by an increase in luminescence signal, in a concentration-dependent manner. Data were normalized to the controls for basal activity (DMSO only) and 100% stimulation (10 uM staurosporine). AC50 values were determined from concentration-response data modeled with the standard Hill equation.
# qHTS protocol for caspase 3/7 assay in rat kidney proximal tubule cells
# [Step] [Parameter] [Value] [Description]
# 1. Reagent; 5 uL; 1000 rat kidney proximal tubule cells/well
# 2. Time; 5 hr; 37 °C incubation
# 4. Controls; 23 nL; doxorubicin 7 pM to 100 uM & staurosporine 1.4 pM to 20 uM
# 5. Time; 16 hr; 37 °C incubation
# 6. Reagent; 5 uL; Caspase-Glo 3/7 reagent
# 7. Time; 1 hr; Room Temperature
# 8. Detection; Luminescence; Viewlux plate reader
# Keywords: caspase 3/7, apoptosis, rat kidney proximal tubule cells, luminescence, NTPHTS, NTPHTS_NCGC, NIEHS, EPA, DSSTox, MLSMR, MLSCN, NIH Roadmap, qHTS, NCGC
Compound,caspase-3 activation,outcome
Nc1ccn([C@H]2CC[C@@H](CO)O2)c(=O)n1,6.16% (inactive),–
Clc1ccc(C(c2ccccc2Cl)C(Cl)Cl)cc1 (stereo not given),21.7% (inactive),–
NS(=O)(=O)c1cc2c(cc1Cl)NCNS2(=O)=O,-12.4% (inactive),–
N[C@@H](Cc1c[nH]c2ccc(O)cc12)C(=O)O,9.99% (inactive),–
COc1ccc2c(c1)c(CC(=O)O)c(C)n2C(=O)c1ccc(Cl)cc1,4.45% (inactive),–
CCC1(c2ccccc2)C(=O)NCNC1=O,-6.29% (inactive),–
Cn1c(=O)c2[nH]cnc2n(C)c1=O,5.35% (inactive),–
Nc1c2c(nc3ccccc13)CCCC2,12.6% (inactive),–
COc1ccc(CCN(C)CCCC(C#N)(c2ccc(OC)c(OC)c2)C(C)C)cc1OC (stereo not given),-4.3% (inactive),–
COc1cc2c(c(OC)c1OC)-c1ccc(OC)c(=O)cc1[C@@H](NC(C)=O)CC2,–,inactive
CC(C)C(=O)Nc1ccc([N+](=O)[O-])c(C(F)(F)F)c1,-9.75% (inactive),–
Cc1ccc(-c2cc(C(F)(F)F)nn2-c2ccc(S(N)(=O)=O)cc2)cc1,14.7% (inactive),–
Cc1cn([C@H]2C[C@H](N=[N+]=[N-])[C@@H](CO)O2)c(=O)[nH]c1=O,15% (inactive),–
Cn1c(=O)c2c(ncn2C)n(C)c1=O,-2.67% (inactive),–
O=c1[nH]cc(F)c(=O)[nH]1,-6.18% (inactive),–
Cc1cn([C@H]2C=C[C@@H](CO)O2)c(=O)[nH]c1=O,–,inactive
CC(C)NCC(O)c1ccc(O)c(O)c1 (stereo not given),-1.18% (inactive),–
COc1ccc2[nH]cc(CCNC(C)=O)c2c1,–,inactive
NCCS(=O)(=O)O,-9.3% (inactive),–
O=c1c(-c2ccc(O)cc2)coc2cc(O)cc(O)c12,-5.02% (inactive),–
